The panel holds about 83,000 compounds, 20% with a hit somewhere; the sample as a whole holds those more often.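 Values shown are percent growth following 48 h exposure of cells in 96-well plates to a single concentration of compound; below 10 was considered active.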 Calls of active or inactive are those of the source.
Key:
Test in all cases: NCI-60 one-dose screen, 48 h (100 = growth as untreated, 0 = no growth, -100 = all killed)
Conditions in all cases: 10 µM
NCI-H23 lung = tested on: NCI-H23 lung
NCI-H322M lung = tested on: NCI-H322M lung
HOP-62 NSCLC = tested on: HOP-62 NSCLC
NCI-H460 lung = tested on: NCI-H460 lung
HOP-92 NSCLC = tested on: HOP-92 NSCLC
NCI-H522 lung = tested on: NCI-H522 lung
A549/ATCC NSCLC = tested on: A549/ATCC NSCLC
786-0 renal = tested on: 786-0 renal
COLO 205 colon = tested on: COLO 205 colon

Measured: growth

O=c1[nH][nH]c(=O)c2cc([N+](=O)[O-])ccc12
inactive: NCI-H23 lung 101% | NCI-H322M lung 123% | HOP-62 NSCLC 102% | NCI-H460 lung 111% | HOP-92 NSCLC 107% | NCI-H522 lung 90.6% | A549/ATCC NSCLC 108% | 786-0 renal 106% | COLO 205 colon 99.6%

COc1ccc(-c2cc3c(nn2)-c2ccccc2C3=O)cc1
inactive: NCI-H23 lung 68.5% | NCI-H322M lung 65.6% | NCI-H460 lung 15.1% | HOP-92 NSCLC 98.3% | NCI-H522 lung 26.4% | 786-0 renal 25.8% | COLO 205 colon 42.3%
active: HOP-62 NSCLC -14.4% | A549/ATCC NSCLC 2.29%

COc1ccc2c(c1)CCc1c-2n[nH]c1-c1[nH]nc2c1CCc1cc(OC)ccc1-2
inactive: NCI-H23 lung 75.4% | NCI-H322M lung 90.5% | HOP-62 NSCLC 66% | NCI-H460 lung 53.5% | HOP-92 NSCLC 84.6% | NCI-H522 lung 34% | A549/ATCC NSCLC 79% | 786-0 renal 64.7% | COLO 205 colon 67.8%

COc1cc2cc(OC(C)=O)c3cc4c(cc3c2c(OC)c1OC)OCO4
inactive: NCI-H23 lung 91.9% | NCI-H322M lung 95.4% | HOP-62 NSCLC 91.5% | NCI-H460 lung 103% | HOP-92 NSCLC 96.3% | NCI-H522 lung 97.6% | A549/ATCC NSCLC 106% | 786-0 renal 106% | COLO 205 colon 106%

CCCC(C)OCC(=O)O (stereo not given)
inactive: NCI-H23 lung 109% | NCI-H322M lung 96.8% | HOP-62 NSCLC 111% | NCI-H460 lung 103% | HOP-92 NSCLC 76.6% | NCI-H522 lung 101% | A549/ATCC NSCLC 93.9% | 786-0 renal 107% | COLO 205 colon 108%

CC(=O)/C(Cc1ccccc1)=N/O
inactive: NCI-H23 lung 97.3% | NCI-H322M lung 105% | HOP-62 NSCLC 98.4% | NCI-H460 lung 105% | HOP-92 NSCLC 68% | NCI-H522 lung 74.3% | A549/ATCC NSCLC 95.4% | 786-0 renal 102% | COLO 205 colon 97.9%

C/C(=N/NC(N)=O)c1ccco1
inactive: NCI-H23 lung 97.1% | NCI-H322M lung 107% | HOP-62 NSCLC 85.7% | NCI-H460 lung 107% | HOP-92 NSCLC 89.8% | NCI-H522 lung 90.5% | A549/ATCC NSCLC 83.7% | 786-0 renal 99.9% | COLO 205 colon 105%

COc1cc(C2c3cc4c(cc3C3OC(=O)C2C3CO)OCO4)cc(OC)c1OC (stereo not given)
active: NCI-H460 lung 0.82% | NCI-H522 lung -30.5% | COLO 205 colon -92.4%
inactive: NCI-H23 lung 14.7% | NCI-H322M lung 36.9% | HOP-62 NSCLC 28.5% | HOP-92 NSCLC 45.7% | A549/ATCC NSCLC 14.9% | 786-0 renal 14.4%

COC1=CC(=O)c2nc(Cl)ccc2C1=O
active: NCI-H23 lung -15.2% | HOP-92 NSCLC -18.4% | NCI-H522 lung -51.2%
inactive: NCI-H322M lung 106% | HOP-62 NSCLC 89.4% | NCI-H460 lung 115% | A549/ATCC NSCLC 98.3% | 786-0 renal 72.4% | COLO 205 colon 102%

CCCCCCCCO
inactive: NCI-H23 lung 97.5% | NCI-H322M lung 108% | HOP-62 NSCLC 99.6% | NCI-H460 lung 103% | HOP-92 NSCLC 107% | NCI-H522 lung 107% | A549/ATCC NSCLC 100% | 786-0 renal 102% | COLO 205 colon 114%

CCOC(=O)c1ccc(NC(=S)P(=O)(c2ccccc2)c2ccccc2)cc1
inactive: NCI-H23 lung 102% | NCI-H322M lung 94.7% | HOP-62 NSCLC 105% | NCI-H460 lung 71.3% | HOP-92 NSCLC 78.1% | NCI-H522 lung 113% | A549/ATCC NSCLC 103% | 786-0 renal 101% | COLO 205 colon 115%

COc1ccc(-c2cc(-c3cc(-c4ccc(OC)cc4)nc(N)n3)nc(N)n2)cc1
inactive: NCI-H23 lung 102% | NCI-H322M lung 94.3% | HOP-62 NSCLC 94.7% | NCI-H460 lung 99.5% | HOP-92 NSCLC 105% | NCI-H522 lung 100% | A549/ATCC NSCLC 97.8% | 786-0 renal 103% | COLO 205 colon 107%

CC1CC(O)C2C3(C)CCCC2(COC3=O)C12CCC1(CCOC1=O)O2 (stereo not given)
inactive: NCI-H23 lung 109% | NCI-H322M lung 117% | HOP-62 NSCLC 111% | NCI-H460 lung 95.4% | HOP-92 NSCLC 81.8% | NCI-H522 lung 107% | A549/ATCC NSCLC 110% | 786-0 renal 99.1% | COLO 205 colon 118%

S=C1CCCCCN1
inactive: NCI-H23 lung 105% | NCI-H322M lung 99.5% | HOP-62 NSCLC 92.9% | NCI-H460 lung 106% | HOP-92 NSCLC 103% | NCI-H522 lung 105% | A549/ATCC NSCLC 101% | 786-0 renal 107% | COLO 205 colon 111%

COC(=O)c1cc(-c2ccc(Cl)c(Cl)c2)[nH]c(=O)c1C#N
inactive: NCI-H23 lung 107% | NCI-H322M lung 95.4% | HOP-62 NSCLC 95.5% | NCI-H460 lung 109% | HOP-92 NSCLC 91.4% | NCI-H522 lung 97.6% | A549/ATCC NSCLC 101% | 786-0 renal 91.7% | COLO 205 colon 114%
